# Results published in the supplement of paper PMC10037445.
# In all, about 2,900 compounds were measured (“IRF Lucia reporter activity, fold change vs agonist alone”: median about 0.9, highest 2% from about 2.8 on). Shown is part of a subset that was picked to be rich in the highest values.
# Columns and labels:
# RAW-Dual [1] = experiment: IRF Lucia reporter activity, fold change vs agonist alone; higher = enhanced IRF activity; conditions: library stock concentration (final ~1000-fold dilution): 10 mM, agonist: MPLA (TLR4) […]
# Method in brief: (§1)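 RAW-Dual macrophages (50,000 cells/well in DMEM, 384-well plates) received 50 nL of library stock by pin tool, then a PRR agonist 1 h later, and were kept at 37 °C, 5% CO2. After 20 hours, supernatant was read for IRF by QuantiLuc luminescence and for NF-κB by QuantiBlue absorbance at 620 nm. Reporter activity is fold change over agonist-alone wells. Cytotoxic wells had IncuCyte confluency below 70% of agonist controls in both mask sets.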
# RAW-Dual [2] = experiment: IRF Lucia reporter activity, fold change vs agonist alone; cytotoxicity flag (confluency mask): not cytotoxic; higher = enhanced IRF activity; conditions: library stock concentration (final ~1000-fold dilution): 10 mM
# Method in brief: as §1
# RAW-Dual [3] = experiment: IRF Lucia reporter activity, fold change vs agonist alone; cytotoxicity flag (confluency mask): cytotoxic (confluency <70% of control); higher = enhanced IRF activity; conditions: library stock concentration (final ~1000-fold dilution): 10 mM
# Method in brief: as §1
# [4] = cytotoxicity flag (confluency mask): not cytotoxic
# [5] = agonist: 3'3'-cGAMP (STING) 10 ug/mL
compound,measurement,setting,value
CCC(C)C(NC(=O)C(C(C)CC)N(C)C(C)=O)C(=O)NC(=O)C(NC(CC(C)C)C(=O)C1(C)CO1)C(C)O (stereo not drawn),IRF Lucia reporter activity,RAW-Dual [1]; [4],2.09
same,IRF Lucia reporter activity,RAW-Dual [2]; [5],1.55
same,IRF Lucia reporter activity,RAW-Dual [2]; agonist: LPS (TLR4) 0.1 ug/mL,4.46
COc1cc2c(cc1OC)C(Cc1ccc(O)c(Oc3cc4c(cc3OC)CCN(C)C4Cc3ccc(O)cc3)c1)N(C)CC2.[O-][Cl+3]([O-])([O-])O (stereo not drawn),IRF Lucia reporter activity,RAW-Dual [2]; [5],0.0548
same,IRF Lucia reporter activity,RAW-Dual [2]; agonist: LPS (TLR4) 0.1 ug/mL,0.74
Cc1sc2c(c1C)C(c1ccc(Cl)cc1)=NC(CC(=O)OC(C)(C)C)c1nnc(C)n1-2 (stereo not drawn),IRF Lucia reporter activity,RAW-Dual [1]; cytotoxicity flag (confluency mask): cytotoxic (confluency <70% of control),0.122
same,IRF Lucia reporter activity,RAW-Dual [3]; [5],0.193
same,IRF Lucia reporter activity,RAW-Dual [3]; agonist: LPS (TLR4) 0.1 ug/mL,0.185
CC(C)c1ccc2c(c1O)CCC1C3=C(CCC21C)C(=O)OC3 (stereo not drawn),IRF Lucia reporter activity,RAW-Dual [2]; [5],0.917
same,IRF Lucia reporter activity,RAW-Dual [2]; agonist: LPS (TLR4) 0.1 ug/mL,1.25
CCC12C=CCN3CCC4(c5ccc(OC)cc5N(C)C4C(O)(C(=O)OC)C1OC(C)=O)C32 (stereo not drawn),IRF Lucia reporter activity,RAW-Dual [1]; [4],1.06
same,IRF Lucia reporter activity,RAW-Dual [2]; [5],0.891
same,IRF Lucia reporter activity,RAW-Dual [2]; agonist: LPS (TLR4) 0.1 ug/mL,1.25
